Here are results for 13 molecules from PubChem BioAssay (NCI).

Test systems include HCT-15 colon; HT29 colon; SNB-75 CNS; SNB-19 CNS; U251 CNS; PC-3 prostate; SK-MEL-5 melanoma; UACC-62 melanoma; LOX IMVI melanoma; SK-MEL-28 melanoma.
Holding throughout (assay): NCI-60 one-dose screen, 48 h (100 = growth as untreated, 0 = no growth, -100 = all killed)
Conditions in all cases: 10 µM unless noted

The structures appear in SMILES notation. The panel holds about 83,000 compounds, 20% with a hit somewhere; the sample as a whole holds those more often.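 Single-dose data. Exposure time 48 hours. Values below 10 considered active.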 Unmarked numbers belong to inactive results. Activity calls are given as the source filed them.

Consider `CC1(C)N=C(N)N=C(N)N1c1cccc(CCCCc2ccc(Cl)c(S(=O)(=O)F)c2)c1`, for which the growth in the assay with HCT-15 colon is 66.6%; in the assay with HT29 colon it was 12.5%; with SNB-75 CNS it was 62.2%; in the assay with SNB-19 CNS it was 45.9%; in the assay on U251 CNS, 35.3%; with PC-3 prostate it was 24.1%. The growth in the assay on SK-MEL-5 melanoma was 16.4%; with UACC-62 melanoma, 15.3%; in the assay with LOX IMVI melanoma, 16.5%; with SK-MEL-28 melanoma, 70.2%.
Consider `COc1ccc(N(CC(=O)NCCC[Te]c2ccccc2)C(=O)CNC(=O)OC(C)(C)C)cc1`, for which the growth with HCT-15 colon is 11.3%; with HT29 colon it was -36.8% (active); in the assay with SNB-75 CNS, 57.9%; in the assay with SNB-19 CNS, 33%; in the assay with U251 CNS, 12.4%; in the assay with PC-3 prostate it was 8.59% (active). Further, the growth with SK-MEL-5 melanoma is 41.4%; in the assay on UACC-62 melanoma, 89.2%; in the assay with LOX IMVI melanoma it was 17.6%; with SK-MEL-28 melanoma, 105%.
Consider `COC(=O)[C@@H](C)C[C@H](Cc1ccccc1)NC(=O)c1csc([C@@H](C[C@H](C(C)C)N(C)C(=O)[C@@H](NC(=O)[C@H]2CCCCN2C)c2ccc(F)cc2)OC(C)=O)n1`, for which the growth in the assay with HCT-15 colon was 15.5%; with HT29 colon it was 6.87% (active); with SNB-75 CNS, 30.7%; in the assay on SNB-19 CNS, 74.8%; with U251 CNS, 4.87% (active); in the assay on PC-3 prostate it was 15.8%. The growth in the assay with SK-MEL-5 melanoma was -46.3% (active); in the assay with UACC-62 melanoma, 40%; in the assay on LOX IMVI melanoma it was 7.62% (active); in the assay on SK-MEL-28 melanoma, 49.6%.
On to `COc1ccc(/C=C\c2cc(OC)c(OC)c(OC)c2)cc1OCC(=O)Nc1nc2ccc(C(F)(F)F)cc2s1`, for which the growth in the assay on HCT-15 colon was 15.2%; in the assay with HT29 colon, 92.6%; in the assay with SNB-75 CNS, -6.34% (active); in the assay on SNB-19 CNS, 33.7%; with U251 CNS, 18%; in the assay with PC-3 prostate, 31.5%. Further, the growth with SK-MEL-5 melanoma was 16.8%; in the assay on UACC-62 melanoma it was 32.1%; in the assay with LOX IMVI melanoma it was 9.35% (active); in the assay on SK-MEL-28 melanoma it was 32.9%.
On to `O=C(Nc1ccc(Cl)cc1)Nc1nccs1`, for which the growth was 33% in the assay with HCT-15 colon; 10.7% in the assay on HT29 colon; 1.2% (active) in the assay with SNB-75 CNS; 64.9% in the assay with SNB-19 CNS; 22.3% in the assay on U251 CNS; 13.3% in the assay on PC-3 prostate. For the same molecule, the growth with SK-MEL-5 melanoma is 31.2%; in the assay with UACC-62 melanoma, 50.3%; in the assay with LOX IMVI melanoma, 46.3%; in the assay with SK-MEL-28 melanoma, 50.5%.
Regarding `COC(=O)[C@H](Cc1ccccc1)NC(=O)c1csc([C@@H](C[C@H](C(C)C)N(C)C(=O)[C@@H](NC(=O)[C@H]2CCCCN2C)C2CC2)OC(C)=O)n1`, the growth in the assay on HCT-15 colon is 13.1%; with HT29 colon, 5.33% (active); in the assay on SNB-75 CNS it was 34.3%; in the assay with SNB-19 CNS it was 69.6%; in the assay with U251 CNS it was -5.23% (active); with PC-3 prostate it was 11.3%. The growth in the assay with SK-MEL-5 melanoma was -1.17% (active); in the assay on UACC-62 melanoma, 36.3%; in the assay with LOX IMVI melanoma it was 14.7%; in the assay on SK-MEL-28 melanoma it was 44.7%.
`O=[N+]([O-])c1cc(I)cc([N+](=O)[O-])c1`: the growth is 90.2% in the assay on HCT-15 colon; 109% in the assay with HT29 colon; 93.2% in the assay on SNB-75 CNS; 113% in the assay with SNB-19 CNS; 107% in the assay on U251 CNS; 92.5% in the assay with PC-3 prostate. Further, the growth with SK-MEL-5 melanoma is 95.2%; in the assay on UACC-62 melanoma, 103%; in the assay with LOX IMVI melanoma it was 91.8%; with SK-MEL-28 melanoma, 116%.
As to `COc1ccc(-n2c(C)nc3cc(OC)c(OC)cc3c2=O)cc1OC`, the growth with HCT-15 colon was 111%; in the assay with HT29 colon, 106%; with SNB-75 CNS it was 92.2%; in the assay with SNB-19 CNS, 102%; with U251 CNS, 94.4%; in the assay on PC-3 prostate, 101%. For the same molecule, the growth in the assay on SK-MEL-5 melanoma was 104%; in the assay on UACC-62 melanoma it was 104%; with LOX IMVI melanoma it was 101%; with SK-MEL-28 melanoma it was 109%.
`COc1cccc(C=NC(Cc2cnc[nH]2)C(=O)O)c1O` (stereo not given): the growth in the assay with HCT-15 colon is 108%; with HT29 colon, 100%; in the assay with SNB-75 CNS, 86.3%; in the assay with SNB-19 CNS it was 96.1%; in the assay on U251 CNS it was 102%; in the assay on PC-3 prostate, 51.5%. The growth in the assay on SK-MEL-5 melanoma was 94.2%; in the assay with UACC-62 melanoma, 95.6%; with LOX IMVI melanoma, 100%; with SK-MEL-28 melanoma, 103%.
Take `C[C@]12CC[C@H]3[C@@H](CC4SC(N)=NC45C/C(=N/NC(N)=O)CC[C@]35C)[C@@H]1CCC2=O` (stereo not given in full): the growth in the assay on HCT-15 colon was -47.8% (active); in the assay on HT29 colon, 13.2%; with SNB-75 CNS, 99%; in the assay with SNB-19 CNS, -9.98% (active); in the assay on U251 CNS it was -69.9% (active); in the assay with PC-3 prostate, 57.3%. Also, the growth in the assay with SK-MEL-5 melanoma is 20.6%; with UACC-62 melanoma, 38.9%; in the assay on LOX IMVI melanoma, -67.6% (active); in the assay with SK-MEL-28 melanoma, 13%.
On to `CC[C@H](NC(=O)[C@H]1CCCCN1C)C(=O)N(C)[C@H](C[C@@H](OC(C)=O)c1nc(C(=O)N[C@@H](Cc2ccccc2)C[C@H](C)C(=O)O)cs1)C(C)C`, for which the growth in the assay on HCT-15 colon was 6.42% (active); with HT29 colon, 2.74% (active); in the assay on SNB-75 CNS, 24.9%; with SNB-19 CNS, 17.6%; with U251 CNS, 14.9%; in the assay with PC-3 prostate, 22.9%. For the same molecule, the growth was -40.3% (active) in the assay with SK-MEL-5 melanoma, 27.1% with UACC-62 melanoma, 13.2% in the assay on LOX IMVI melanoma and 73.7% with SK-MEL-28 melanoma.
On to `COc1ccc(O)c(CNC(=O)CN2CCCC2=O)c1`, for which the growth is 103% with HCT-15 colon; 104% with HT29 colon; 81.3% with SNB-75 CNS; 103% with SNB-19 CNS; 103% in the assay on U251 CNS; 92.1% in the assay on PC-3 prostate. Besides, the growth in the assay with SK-MEL-5 melanoma was 107%; in the assay with UACC-62 melanoma, 96.6%; with LOX IMVI melanoma, 99.4%; in the assay on SK-MEL-28 melanoma, 99.4%.
Take `C/C(=C\c1ccn(-c2ccc(N)cc2)n1)[C@@H]1C[C@@H]2O[C@]2(C)CCC[C@H](C)[C@H](O)[C@@H](C)C(=O)C(C)(C)[C@@H](O)CC(=O)O1`: the growth was 20% with HCT-15 colon; 15.4% in the assay with HT29 colon; 3.99% (active) in the assay on SNB-75 CNS; 33.3% in the assay on SNB-19 CNS; 25.9% in the assay on U251 CNS; 13.2% in the assay on PC-3 prostate. Further, the growth was 10.9% in the assay with SK-MEL-5 melanoma, 19.7% in the assay with UACC-62 melanoma, 29.5% in the assay on LOX IMVI melanoma and 59.4% with SK-MEL-28 melanoma.
